Data reported in the supplement of paper PMC6897291.
Structures can show the parent of a compound that is named as a salt.

What was measured:
U-2932 [1] = assay: growth inhibition by drug alone (1 - RLU/untreated control) (fraction); higher = stronger inhibition; conditions: 177Lu-lilotomab satetraxetan 0 ug/ml
In short: (§1)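 With or without 18 h pretreatment by a radiolabelled anti-CD37 antibody conjugate (~600 MBq/mg; 0.5 µg/ml RIVA, 1 µg/ml U-2932), RIVA and U-2932 cells were washed and plated at 3,000 cells/well. Pre-printed compound doses were 10/100 nM for RIVA and 10/1,000 nM for U-2932. Growth inhibition uses RealTime-Glo RLU relative to the untreated no-drug wells. The calculation is 1 − RLU/mean of 48 such wells per plate, with reads daily from day 3 after 1 h at 37°C.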

RIVA [2] = assay: as above; conditions: 177Lu-lilotomab satetraxetan 0 ug/ml
In short: as §1

U-2932 [3] = assay: growth inhibition by drug plus 177Lu-lilotomab satetraxetan (1 - RLU/untreated control) (fraction); higher = stronger inhibition; conditions: 177Lu-lilotomab satetraxetan 1 ug/ml
In short: as §1

RIVA [4] = assay: as above; conditions: 177Lu-lilotomab satetraxetan 0.5 ug/ml
In short: as §1

Compound	growth inhibition by drug alone (U-2932 [1]; 10 nM, time (day): 3)	growth inhibition by drug alone (U-2932 [1]; 10 nM, time (day): 4)	growth inhibition by drug alone (U-2932 [1]; 10 nM, time (day): 5)	growth inhibition by drug alone (U-2932 [1]; 10 nM, time (day): 6)	growth inhibition by drug alone (U-2932 [1]; 1000 nM, time (day): 3)	growth inhibition by drug alone (U-2932 [1]; 1000 nM, time (day): 4)	growth inhibition by drug alone (U-2932 [1]; 1000 nM, time (day): 5)	growth inhibition by drug alone (U-2932 [1]; 1000 nM, time (day): 6)	growth inhibition by drug alone (RIVA [2]; 10 nM, time (day): 3)	growth inhibition by drug alone (RIVA [2]; 10 nM, time (day): 4)	growth inhibition by drug alone (RIVA [2]; 10 nM, time (day): 5)	growth inhibition by drug alone (RIVA [2]; 10 nM, time (day): 6)	growth inhibition by drug alone (RIVA [2]; 100 nM, time (day): 3)	growth inhibition by drug alone (RIVA [2]; 100 nM, time (day): 4)	growth inhibition by drug alone (RIVA [2]; 100 nM, time (day): 5)	growth inhibition by drug alone (RIVA [2]; 100 nM, time (day): 6)	growth inhibition by drug plus 177Lu-lilotomab satetraxetan (U-2932 [3]; 10 nM, time (day): 3)	growth inhibition by drug plus 177Lu-lilotomab satetraxetan (U-2932 [3]; 10 nM, time (day): 4)	growth inhibition by drug plus 177Lu-lilotomab satetraxetan (U-2932 [3]; 10 nM, time (day): 5)	growth inhibition by drug plus 177Lu-lilotomab satetraxetan (U-2932 [3]; 10 nM, time (day): 6)	growth inhibition by drug plus 177Lu-lilotomab satetraxetan (U-2932 [3]; 1000 nM, time (day): 3)	growth inhibition by drug plus 177Lu-lilotomab satetraxetan (U-2932 [3]; 1000 nM, time (day): 4)	growth inhibition by drug plus 177Lu-lilotomab satetraxetan (U-2932 [3]; 1000 nM, time (day): 5)	growth inhibition by drug plus 177Lu-lilotomab satetraxetan (U-2932 [3]; 1000 nM, time (day): 6)	growth inhibition by drug plus 177Lu-lilotomab satetraxetan (RIVA [4]; 10 nM, time (day): 3)	growth inhibition by drug plus 177Lu-lilotomab satetraxetan (RIVA [4]; 10 nM, time (day): 4)	growth inhibition by drug plus 177Lu-lilotomab satetraxetan (RIVA [4]; 10 nM, time (day): 5)	growth inhibition by drug plus 177Lu-lilotomab satetraxetan (RIVA [4]; 10 nM, time (day): 6)	growth inhibition by drug plus 177Lu-lilotomab satetraxetan (RIVA [4]; 100 nM, time (day): 3)	growth inhibition by drug plus 177Lu-lilotomab satetraxetan (RIVA [4]; 100 nM, time (day): 4)	growth inhibition by drug plus 177Lu-lilotomab satetraxetan (RIVA [4]; 100 nM, time (day): 5)	growth inhibition by drug plus 177Lu-lilotomab satetraxetan (RIVA [4]; 100 nM, time (day): 6)
COc1cc2c(cc1OC)CN(CCc1ccc(NC(=O)c3cccc4c(=O)c5cccc(OC)c5[nH]c34)cc1)CC2 [Elacridar]	-0.00987	0.00491	0.00725	0.0766	0.114	0.0649	0.000978	-0.0858	-0.196	-0.178	-0.24	-0.531	-0.21	-0.258	-0.283	-0.457	-0.0285	0.00551	0.0106	0.107	0.0477	0.0502	0.0374	-0.0614	0.3	0.468	0.491	0.503	0.263	0.407	0.424	0.403
Cc1ccc(-c2cc(C(F)(F)F)nn2-c2ccc(S(N)(=O)=O)cc2)cc1 [Celecoxib]	-0.0761	-0.0572	-0.00842	0.0336	-0.0323	-0.0104	-0.0383	-0.0538	-0.101	-0.129	-0.153	-0.237	-0.0795	-0.119	-0.157	-0.232	-0.0503	-0.0256	0.0111	0.161	-0.109	-0.0274	0.00456	0.0432	0.337	0.477	0.505	0.512	0.373	0.448	0.453	0.425
CC(c1cc2ccccc2s1)N(O)C(N)=O (stereo not drawn) [Zileuton]	0.0373	0.016	-0.0853	-0.151	-0.0669	-0.0105	-0.0851	-0.12	-0.0289	-0.0441	-0.104	-0.421	-0.161	-0.195	-0.186	-0.323	-0.00999	0.00112	0.025	0.0355	-0.0574	0.0263	-0.0233	0.0666	0.389	0.507	0.537	0.547	0.4	0.496	0.496	0.482
Cc1ccc(NC(=O)c2ccc(CN3CCN(C)CC3)cc2)cc1Nc1nccc(-c2cccnc2)n1 [Imatinib (Gleevec)]	0.114	0.0795	0.0573	-0.108	-0.0113	-0.0535	-0.0116	-0.0612	-0.0508	-0.0897	-0.292	-0.626	-0.513	-0.311	-0.289	-0.464	-0.0306	0.0247	0.124	0.134	-0.0872	-0.0527	0.073	0.171	0.424	0.545	0.568	0.595	0.301	0.444	0.462	0.483
C[C@]1(c2nc3c(C(N)=O)cccc3[nH]2)CCCN1 [ABT-888 (Veliparib)]	-0.0659	-0.0358	-0.0424	0.0616	-0.0937	-0.0475	-0.078	-0.068	-0.145	-0.176	-0.216	-0.314	-0.198	-0.238	-0.247	-0.287	-0.0353	-0.0127	0.0158	0.166	-0.0568	0.0163	0.019	0.0852	0.338	0.488	0.516	0.518	0.307	0.418	0.442	0.427
CN(C)Cc1c(C(=O)NCCOc2ccc(C(=O)NO)cc2)oc2ccccc12	0.0311	0.0492	0.0509	-0.0158	0.972	0.985	0.987	0.988	-0.0928	-0.0394	-0.0793	-0.251	0.392	0.295	0.256	0.158	0.0477	0.0589	0.111	0.194	0.988	0.989	0.99	0.991	0.524	0.628	0.645	0.659	0.926	0.925	0.931	0.938
COc1cccc2c1C(=O)c1c(O)c3c(c(O)c1C2=O)C[C@@](O)(C(=O)CO)C[C@@H]3O[C@H]1C[C@H](N)[C@@H](O)[C@H](C)O1 [Epirubicin Hydrochloride]	0.0435	0.0793	0.0717	0.093	0.943	0.964	0.975	0.98	-0.0808	0.0051	0.0307	0.0473	0.436	0.719	0.848	0.91	0.24	0.323	0.39	0.484	0.965	0.977	0.982	0.986	0.734	0.792	0.829	0.863	0.887	0.93	0.949	0.967
CN1CCC(CNc2ccc3ncc(-c4cccc(OC(F)(F)F)c4)n3n2)CC1 [SGI-1776 free base]	0.04	0.0462	-0.0159	-0.415	0.131	0.115	0.0463	-0.00407	-0.104	-0.155	-0.336	-0.875	-0.453	-0.367	-0.351	-0.438	-0.0394	0.0134	0.0445	0.0394	0.154	0.125	0.168	0.265	0.428	0.539	0.541	0.561	0.302	0.441	0.445	0.462
S=C(NCc1ccc2c(c1)OCO2)N1CCN(c2ncnc3c2oc2ccccc23)CC1 [Amuvatinib (MP-470)]	0.138	0.0926	-0.0674	-0.0914	0.459	0.471	0.474	0.434	0.0683	0.0587	0.0228	-0.162	0.05	0.0617	0.0713	0.0541	0.0425	0.101	0.162	0.177	0.465	0.477	0.498	0.561	0.627	0.668	0.684	0.68	0.641	0.642	0.661	0.677
COc1cc2nc(N3CCCN(C)CC3)nc(NC3CCN(Cc4ccccc4)CC3)c2cc1OC	0.128	0.0539	-0.00458	-0.0956	0.00727	0.0766	0.0688	0.0239	0.0768	0.122	0.055	-0.0793	0.209	0.192	0.165	0.117	0.0951	0.135	0.169	0.207	0.133	0.247	0.267	0.319	0.498	0.588	0.618	0.631	0.469	0.552	0.569	0.565
CC(NC(=O)c1ccccc1/N=C/c1c(O)ccc2ccccc12)c1ccccc1 (stereo not drawn) [Sirtinol]	0.0874	0.0846	0.0103	-0.0559	0.00453	0.0486	-0.0294	-0.196	-0.0251	0.00147	-0.0621	-0.367	-0.00236	-0.00311	-0.00892	-0.099	0.0459	0.0759	0.116	0.164	-0.00947	0.0904	0.0917	0.101	0.345	0.472	0.506	0.526	0.436	0.523	0.536	0.529
CCn1c(-c2nonc2N)nc2cnc(Oc3cccc(NC(=O)c4ccc(OCCN5CCOCC5)cc4)c3)cc21	-0.134	-0.155	-0.145	-0.41	0.0463	0.0519	0.129	0.357	-0.232	-0.237	-0.286	-0.351	-0.202	-0.237	-0.215	-0.241	-0.198	-0.145	-0.0619	0.0328	0.279	0.292	0.374	0.603								
CC[C@]1(O)C[C@H]2CN(CCc3c([nH]c4ccccc34)[C@@](C(=O)OC)(c3cc4c(cc3OC)N(C=O)[C@H]3[C@@](O)(C(=O)OC)[C@H](OC(C)=O)[C@]5(CC)C=CCN6CC[C@]43[C@@H]65)C2)C1 [Vincristine]	0.944	0.954	0.97	0.978	0.964	0.972	0.979	0.984	0.941	0.955	0.965	0.971	0.938	0.955	0.962	0.967	0.958	0.97	0.978	0.982	0.972	0.978	0.983	0.988	0.964	0.976	0.983	0.985	0.956	0.967	0.973	0.979
Cc1nc(N)sc1-c1ccnc(Nc2ccc(N3CCOCC3)cc2)n1	0.00864	-0.0087	-0.0373	-0.101	0.0735	0.00717	0.0172	0.253	-0.0458	-0.131	-0.156	-0.327	-0.0826	-0.139	-0.133	-0.233	-0.0148	0.00212	0.025	0.0655	0.0555	0.0326	0.0942	0.374	0.375	0.481	0.505	0.525	0.398	0.486		
